Composite z-score and z-score data for 5 compounds are collected here from PubChem BioAssay.

The nature of test [1]: small molecules captured by biotinylated probe aFSTL3 – biochemical, small-molecule microarray, fluorescence 635/667, stem cell growth factor project, primary screen (AID 1064).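 Also: measures binding of the biotinylated anti-FSTL3 antibody to printed compounds.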 Conditions: higher = more signal.
Test [2] is described as follows: binders from COS7 lysate, DM2A8 probe, primary screen, torsin A project, cell lysate, small-molecule microarray, fluorescence 635/667 (AID 1065). Conditions: higher = more signal, COS7 lysate expressing mutant human TOR1A.
A short description of test [3]: small molecules captured by biotinylated probe aFGF2 – biochemical, small-molecule microarray, fluorescence 635/667, stem cell growth factor project, primary screen (AID 1067).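 Also: measures binding of biotinylated aFGF2 protein to printed compounds on slides; z-score merges feature fluorescence and signal-to-noise across triplicate slides.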 The conditions noted are these: higher = more signal.
The nature of test [4]: small molecules captured by biotinylated probe aFGF10 – biochemical, small-molecule microarray, fluorescence 635/667, stem cell growth factor project, primary screen (AID 1071).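 Also: score merges 667 nm spot intensity and signal to noise from triplicate slides.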 The conditions noted are these: higher = more signal.
Test [5] addresses Neurogenic locus notch homolog protein 2 (Homo sapiens) (UniProt Q04721). Put plainly: small molecules binding Notch2 protein – biochemical, small-molecule microarray, 635 nm fluorescence, stem cell growth factors, primary screen (AID 1073). The conditions noted are these: higher = more signal.
Test [6] addresses Pro-neuregulin-1, membrane-bound isoform (Homo sapiens) (UniProt Q02297). The test is described as follows: small molecules binding neuregulin-1 protein – biochemical, small-molecule microarray, fluorescence 635/667, psychiatric disease protein project, primary screen (AID 1075).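 Also: score combines 667 nm spot fluorescence with signal to noise.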 The conditions noted are these: NRG1 binding, 635 nm fluorescence, higher = more signal.
The test system of test [7] is Neuregulin-1 EGF-like domain. Put plainly: small molecules binding NRG1 EGF domain – biochemical, small-molecule microarray, 635 nm fluorescence, primary screen (AID 1081).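 Also: binding of the protein to compounds printed on small-molecule microarray slides.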 The conditions noted are these: higher = more signal.
Test [8] is described as follows: FRG1 expression reporter modulators in myotubes – cell-based, C2C12 myotubes, firefly/Renilla luciferase, luminescence, FRG1 inhibition for FSHD, primary screen (AID 1084). Conditions: FRG1 promoter luciferase, higher = more signal, called active from +8 up or from −8 down.
A short description of test [9]: small molecules captured by biotinylated probe aFST – biochemical, small-molecule microarray, fluorescence 635/667, stem cell growth factor project, primary screen (AID 1086).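 Also: score merges 667 nm fluorescence with signal-to-noise of each printed compound spot.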 The conditions noted are these: higher = more signal.
Test [10] in a line: binders of probe aHhip on microarray, primary screen, stem cell growth factor project, biochemical, small-molecule microarray, fluorescence 635/667 (AID 1087).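 Also: score merges spot fluorescence at 667nm with spot signal to noise ratio.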 Conditions: higher = more signal.
Test [11] relates to PRMT1 (protein arginine N-methyltransferase 1). The test is described as follows: small molecules binding arginine methyltransferase PRMT1 – biochemical, small-molecule microarray, 635 nm fluorescence, primary screen (AID 1088).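 Also: binding of Prmt1 protein to compounds spotted on small-molecule microarray slides.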 Conditions: higher = more signal.
Test [12] is described as follows: growth effects on S. cerevisiae YJM789 – YJM789 clinical isolate, OD600, 24 h, basal, primary screen (AID 1089).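 Also: growth of clinical yeast isolate S. cerevisiae YJM 789 seeded 1000 cells per well; test concentration not given here.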 Conditions: higher = more signal, called active from +8 up or from −8 down.
A short description of test [13]: S. pombe growth modifiers, basal conditions – strain 972, OD600, 24 h, no modulator, primary screen (AID 1090).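 Also: basal condition with compound alone and no growth modifier present; test concentration not given here.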 The conditions noted are these: S. pombe 972 growth, higher = more signal, called active from +8 up or from −8 down.
A short description of test [14]: budding yeast growth modifiers under rapamycin – strain BY4716, OD600, 96 h, primary screen (AID 1091). Also: test concentration not given here. Conditions: S. cerevisiae BY4716 + rapamycin, higher = more signal, called active from +8 up or from −8 down.
Test [15] addresses Torsin-1A-interacting protein 2 (Homo sapiens) (UniProt Q8NFQ8). Put plainly: small molecules binding lysate-expressed LULL1 – cell lysate, human LULL1 lysate, 635/667 nm fluorescence, primary screen (AID 1092).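 Also: score merges per-feature 667 nm fluorescence with signal-to-noise.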 Conditions: small-molecule microarray, hLULL1 lysate binding, 635 nm fluorescence; higher = more signal.
A short description of test [16]: optical density change of DRC41 E. coli – strain DRC41, OD650, 24 h, E. coli filamentation project, primary screen (AID 1093).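 Also: MC1000 strain lacking acrAB efflux and sulA so SOS filamentation is blocked; test concentration not given here.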 The conditions noted are these: E. coli DRC41 growth, higher = more signal, called active from +8 up or from −8 down.
Test [17] is described as follows: probe aLefty2 binding to arrayed compounds – biochemical, biotinylated probe, 635/667 nm fluorescence, primary screen (AID 1094).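 Also: score merges spot fluorescence near 667 nm with spot signal-to-noise ratio.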 The conditions noted are these: small-molecule microarray, higher = more signal.
Test [18] concerns Noggin (protein binding on small-molecule microarray). The test is described as follows: small molecules binding Noggin protein – biochemical, 635/667 nm fluorescence, primary screen (AID 1095).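 Also: score merges 667 nm feature fluorescence with signal to noise over triplicate slides.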 The conditions noted are these: 635 nm fluorescence, higher = more signal.
Test [19] has as its target Neurogenic locus notch homolog protein 3 (Homo sapiens) (UniProt Q9UM47). The test is described as follows: small molecules binding NOTCH3 protein – biochemical, 635/667 nm fluorescence, primary screen (AID 1096). The conditions noted are these: small-molecule microarray, 635 nm fluorescence, higher = more signal.
Test [20] is described as follows: probe aEGFR binding to arrayed compounds – biochemical, biotinylated probe, 635/667 nm fluorescence, primary screen (AID 1097).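 Also: probe is a biotinylated anti-EGFR antibody binding compounds printed on slides; score combines fluorescence near 667 nm and signal to noise of each spot.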 The conditions noted are these: small-molecule microarray, higher = more signal.

SMILES strings stand for the structures. The source made the active and inactive calls.

Neurogenic locus notch homolog protein 2 (Homo sapiens), sequence (Q04721 whole entry, looked up, canonical isoform): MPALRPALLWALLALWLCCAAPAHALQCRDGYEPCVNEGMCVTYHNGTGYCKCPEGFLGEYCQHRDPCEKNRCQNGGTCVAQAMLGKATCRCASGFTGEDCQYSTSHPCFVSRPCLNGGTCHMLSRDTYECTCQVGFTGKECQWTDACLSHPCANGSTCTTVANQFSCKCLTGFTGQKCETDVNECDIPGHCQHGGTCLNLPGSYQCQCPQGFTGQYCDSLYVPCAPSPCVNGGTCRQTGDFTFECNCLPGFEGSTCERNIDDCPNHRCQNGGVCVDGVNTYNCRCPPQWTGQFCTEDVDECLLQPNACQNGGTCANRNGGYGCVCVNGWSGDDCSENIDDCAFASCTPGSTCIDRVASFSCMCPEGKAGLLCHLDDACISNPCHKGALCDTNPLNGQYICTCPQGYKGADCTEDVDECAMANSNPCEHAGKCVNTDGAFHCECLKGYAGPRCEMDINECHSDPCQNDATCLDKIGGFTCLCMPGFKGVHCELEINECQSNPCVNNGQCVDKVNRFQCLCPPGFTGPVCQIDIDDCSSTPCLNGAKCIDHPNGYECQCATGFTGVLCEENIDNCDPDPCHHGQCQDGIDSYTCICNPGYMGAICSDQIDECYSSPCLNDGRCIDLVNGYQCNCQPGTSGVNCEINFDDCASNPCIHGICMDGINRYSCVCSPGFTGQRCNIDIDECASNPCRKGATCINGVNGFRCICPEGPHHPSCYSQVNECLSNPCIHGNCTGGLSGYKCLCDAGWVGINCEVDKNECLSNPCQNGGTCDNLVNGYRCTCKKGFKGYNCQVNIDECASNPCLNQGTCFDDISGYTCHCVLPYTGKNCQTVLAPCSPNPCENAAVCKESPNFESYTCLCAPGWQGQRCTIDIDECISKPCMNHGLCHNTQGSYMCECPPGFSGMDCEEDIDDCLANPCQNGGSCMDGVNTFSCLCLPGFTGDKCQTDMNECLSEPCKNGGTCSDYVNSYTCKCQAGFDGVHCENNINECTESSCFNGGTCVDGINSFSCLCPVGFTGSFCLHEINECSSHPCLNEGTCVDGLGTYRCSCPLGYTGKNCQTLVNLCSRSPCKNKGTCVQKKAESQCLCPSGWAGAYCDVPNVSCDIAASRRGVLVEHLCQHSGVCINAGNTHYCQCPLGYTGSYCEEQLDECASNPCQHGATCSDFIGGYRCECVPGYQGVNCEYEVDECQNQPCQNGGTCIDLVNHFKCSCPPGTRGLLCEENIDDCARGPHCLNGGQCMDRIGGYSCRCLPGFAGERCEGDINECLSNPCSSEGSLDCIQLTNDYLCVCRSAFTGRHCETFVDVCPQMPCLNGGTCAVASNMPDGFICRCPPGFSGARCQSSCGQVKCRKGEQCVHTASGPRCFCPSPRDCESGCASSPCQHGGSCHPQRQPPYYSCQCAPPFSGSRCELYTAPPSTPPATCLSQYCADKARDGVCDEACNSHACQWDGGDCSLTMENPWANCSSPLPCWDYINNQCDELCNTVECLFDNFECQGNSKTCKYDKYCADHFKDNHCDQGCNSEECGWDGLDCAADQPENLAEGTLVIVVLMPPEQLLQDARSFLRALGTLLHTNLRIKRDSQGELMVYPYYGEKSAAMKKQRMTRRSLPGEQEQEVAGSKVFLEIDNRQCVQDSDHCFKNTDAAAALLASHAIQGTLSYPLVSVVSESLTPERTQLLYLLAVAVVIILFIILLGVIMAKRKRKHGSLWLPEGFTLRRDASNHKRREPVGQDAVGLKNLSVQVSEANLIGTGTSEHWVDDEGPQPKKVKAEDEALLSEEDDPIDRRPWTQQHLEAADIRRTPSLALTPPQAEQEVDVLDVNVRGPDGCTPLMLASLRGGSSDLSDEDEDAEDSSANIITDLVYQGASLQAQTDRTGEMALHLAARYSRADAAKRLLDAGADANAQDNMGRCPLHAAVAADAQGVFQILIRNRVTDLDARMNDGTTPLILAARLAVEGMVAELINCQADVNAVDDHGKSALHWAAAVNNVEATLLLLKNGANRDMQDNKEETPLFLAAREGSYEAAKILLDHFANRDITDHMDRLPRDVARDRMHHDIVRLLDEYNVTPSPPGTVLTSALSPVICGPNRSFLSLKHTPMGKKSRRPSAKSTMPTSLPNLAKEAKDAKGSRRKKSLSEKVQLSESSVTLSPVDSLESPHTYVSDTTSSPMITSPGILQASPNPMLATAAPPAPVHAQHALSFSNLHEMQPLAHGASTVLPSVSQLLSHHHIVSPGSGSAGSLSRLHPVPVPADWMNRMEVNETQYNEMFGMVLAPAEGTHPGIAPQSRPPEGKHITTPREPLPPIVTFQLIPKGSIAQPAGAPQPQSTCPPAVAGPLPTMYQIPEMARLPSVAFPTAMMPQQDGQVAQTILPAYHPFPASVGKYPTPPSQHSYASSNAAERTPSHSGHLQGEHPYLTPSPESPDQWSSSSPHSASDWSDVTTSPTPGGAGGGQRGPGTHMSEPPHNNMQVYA
Torsin-1A-interacting protein 2 (Homo sapiens), sequence (Q8NFQ8 whole entry, looked up): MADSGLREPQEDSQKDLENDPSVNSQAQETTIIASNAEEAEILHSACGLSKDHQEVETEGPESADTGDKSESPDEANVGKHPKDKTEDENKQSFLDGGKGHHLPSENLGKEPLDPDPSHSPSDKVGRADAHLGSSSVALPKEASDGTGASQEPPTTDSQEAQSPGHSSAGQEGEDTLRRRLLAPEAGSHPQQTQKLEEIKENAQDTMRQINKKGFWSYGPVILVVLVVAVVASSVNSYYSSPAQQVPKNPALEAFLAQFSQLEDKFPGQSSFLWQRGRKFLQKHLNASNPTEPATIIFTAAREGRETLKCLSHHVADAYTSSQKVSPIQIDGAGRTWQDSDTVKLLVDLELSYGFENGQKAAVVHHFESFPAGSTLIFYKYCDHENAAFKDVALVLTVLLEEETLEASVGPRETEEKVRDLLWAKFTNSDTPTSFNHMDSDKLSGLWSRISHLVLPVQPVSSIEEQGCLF
Pro-neuregulin-1, membrane-bound isoform (Homo sapiens), sequence (Q02297 whole entry, looked up, the tested form may be a part, canonical isoform): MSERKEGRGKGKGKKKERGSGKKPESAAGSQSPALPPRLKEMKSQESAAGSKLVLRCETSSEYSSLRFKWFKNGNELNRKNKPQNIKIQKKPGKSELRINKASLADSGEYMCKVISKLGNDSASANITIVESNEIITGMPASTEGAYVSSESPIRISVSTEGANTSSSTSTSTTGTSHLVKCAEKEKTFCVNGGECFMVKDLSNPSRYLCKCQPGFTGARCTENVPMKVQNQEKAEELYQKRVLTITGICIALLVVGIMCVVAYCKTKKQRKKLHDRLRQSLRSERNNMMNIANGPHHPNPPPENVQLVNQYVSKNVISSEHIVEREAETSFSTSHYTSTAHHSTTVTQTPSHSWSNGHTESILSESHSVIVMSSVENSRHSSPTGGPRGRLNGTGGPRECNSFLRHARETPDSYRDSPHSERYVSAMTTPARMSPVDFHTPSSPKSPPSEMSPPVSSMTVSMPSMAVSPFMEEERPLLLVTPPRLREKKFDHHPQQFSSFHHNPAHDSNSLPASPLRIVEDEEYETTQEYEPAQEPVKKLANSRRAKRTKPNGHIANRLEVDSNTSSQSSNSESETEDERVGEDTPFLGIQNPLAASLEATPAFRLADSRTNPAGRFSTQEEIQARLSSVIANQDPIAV

On to `COCCOC(=O)N1C(=O)[C@@]2(c3cc(C#Cc4ccc(OC)cc4)ccc31)[C@H](C(=O)Nc1nc3ccccc3s1)[C@H]1C(=O)O[C@H](c3ccccc3)[C@H](c3ccccc3)N1[C@@H]2c1ccccc1OCCO`, for which the composite z-score in [1] was -0.233; in [2], 0.444; in test [3], -0.126; in test [4], 0.329; in [5], 1.02; in test [6] it was 0.176. Also, the composite z-score was 0.923 in [7]; -0.179 in [9]; -0.283 in test [10]; 1.58 in test [11]; 1.55 in [15]; -0.179 in [17]. Moreover, the values for the composite z-score in [18], in test [19] and in test [20] were 1.06, 1.13 and -0.0531, respectively. Further, the z-score in test [8] was 0.349 (inactive); in test [12] it was 0.455 (inactive); in test [13], 0.318 (inactive); in test [14], 1.62 (inactive); in test [16], 1.86 (inactive).
In the case of `C=CCOC(=O)[C@@H]1[C@H]2C(=O)O[C@H](c3ccccc3)[C@H](c3ccccc3)N2[C@H](c2ccc(OCCOC(=O)[C@H]3C[C@H]4C(=O)NCC(=O)N4[C@H]3c3ccc(O)cc3)cc2)[C@@]12C(=O)Nc1ccc(I)cc12`, the composite z-score in test [1] is -0.223; in [2], 0.826; in [3], -0.0834; in [4] it was 0.22; in test [5], 0.948; in test [6], 0.675. For the same compound, the composite z-score in [7] is 0.86; in test [9] it was 0.377; in [10], -0.54; in [11], 1.53; in test [15] it was 2.08; in test [17] it was -0.162. Besides, the figures for the composite z-score in test [18], in [19] and in [20] were 1.59, 1.15 and 0.0026, respectively. The z-score in test [8] was 1.2 (inactive); in test [12], 1.22 (inactive); in test [13], 0.761 (inactive); in test [14], 4.27 (inactive); in test [16], -0.615 (inactive).
`CC1(C)OC[C@@]23C=C(Br)[C@@H](C[C@H]12)[C@@]1(CO1)C3=O`: the composite z-score was -0.401 in [1]; 0.374 in [2]; -0.105 in [3]; 0.403 in [4]; 0.517 in test [5]; 0.146 in [6]. Also, the composite z-score in [7] was 0.149; in test [9], 0.0965; in test [10], -0.0423; in test [11], -0.0986; in test [15], -0.202; in test [17], -0.153. In addition, the composite z-score in [18] is 0.232; in test [19], 0.378; in [20], -0.109. Also, the z-score is -0.468 (inactive) in test [8]; 0.409 (inactive) in [12]; -1.24 (inactive) in test [13]; 0.125 (inactive) in [14]; -0.665 (inactive) in test [16].
Consider `C=CCNC(=O)[C@@H]1[C@H]2C(=O)O[C@H](c3ccccc3)[C@H](c3ccccc3)N2[C@H](c2ccc(O)cc2)[C@@]12C(=O)Nc1ccc(C#CC3(O)CCCCCC3)cc12`, for which the composite z-score in [1] is -0.258; in [2], 0.102; in [3] it was -0.1; in test [4], 0.434; in test [5], 0.469; in [6], 0.606. Also, the composite z-score was 0.979 in test [7]; -0.0976 in test [9]; -0.0391 in [10]; 0.994 in [11]; 1.57 in test [15]; -0.113 in test [17]. For the same compound, the composite z-score in test [18] was 0.553; in test [19], -0.0051; in [20], -0.013. Further, the z-score in [8] is 0.273 (inactive); in [12], 0.154 (inactive); in test [13], 0.0674 (inactive); in [14] it was 0.0489 (inactive); in [16], -0.447 (inactive).
In the case of `C=CCC(OC(C)=O)[C@@H]1[C@@H](N(Cc2ccc(-c3cccc(C(F)(F)F)c3)o2)C(=O)c2cccc3ccccc23)c2cc(OCCCO)ccc2N1C(=O)c1ccc2ccccc2n1` (stereo not given in full), the composite z-score was 0.672 in [1]; 0.584 in test [2]; -0.0242 in test [3]; 0.232 in test [4]; -0.381 in test [5]; 0.0262 in test [6]. Moreover, the composite z-score in test [7] is -0.393; in test [9] it was -0.111; in test [10], 0.185; in [11], 0.24; in test [15], -0.039; in [17], -0.0209. The composite z-score in test [18] is -0.029; in test [19], -0.684; in test [20] it was -0.132. The z-score in [8] is -0.147 (inactive); in [12], 0.75 (inactive); in test [13] it was 0.835 (inactive); in [14] it was 0.356 (inactive); in [16], -0.746 (inactive).
